The source of these data is PubChem BioAssay.

Experiment [1] is described as follows: HepG2 liver cancer cell viability effects, profiling panel, resazurin fluorescence, 24 h, PK04 Diversity Set (AID 1172). Note: test concentration not given here. The settings on record: higher = more signal. In general terms: The colour change of resazurin is a common sign of viable cells or microbes.
Experiment [2] is described as follows: basal S. cerevisiae growth modulation, no modifier, primary screen, OD600, strain BY4716, 24 h, basal condition (AID 1173). The conditions noted are these: OD600, 24 h, higher = more signal, called active from +8 up or from −8 down.
A short description of experiment [3]: MM1S myeloma cell viability, profiling panel, resazurin fluorescence, basal, 24 h, PK04 Diversity Set (AID 1174).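 Note: MM1S multiple myeloma cell line; test concentration not given here.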 The conditions noted are these: higher = more signal, called active from +8 up or from −8 down.
For experiment [4], the target named is Dihydroorotate dehydrogenase (quinone), mitochondrial (Plasmodium falciparum (isolate 3D7)) (UniProt Q08210). In words: PfDHODH enzyme inhibitors, primary screen, biochemical, C-terminal His tag, absorbance 600 nm (AID 1175).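 Note: recombinant parasite enzyme with a five histidine tag at its C terminus; test concentration not given here.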 The conditions noted are these: DCIP absorbance 600 nm, higher = more signal, called active from +8 up or from −8 down.
Experiment [5] is described as follows: P. aeruginosa biofilm formation inhibitors, primary screen, strain PAO1, LB-PBS medium, absorbance 600 nm (AID 1176). Note: test concentration not given here. The conditions noted are these: P. aeruginosa PAO1 growth/biofilm, A600, 12 h; higher = more signal.
Experiment [6] in a line: S. cerevisiae RM11-1a growth modifiers, primary screen, strain RM11-1a, OD600, basal, 24 h (AID 1177).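 Note: cultures grown under basal conditions with no added stressor; test concentration not given here.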 The conditions noted are these: OD600, 24 h, higher = more signal, called active from +8 up or from −8 down.
The nature of experiment [7]: E. coli acrAB mutant growth effects, primary screen, E. coli filamentation inducers, strain DRC39, OD650, 24 h (AID 1178).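 Note: growth measured as culture turbidity by optical density at 650 nm; test concentration not given here.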 The conditions noted are these: higher = more signal, called active from +8 up or from −8 down.
Experiment [8] in a line: E. coli acrAB mutant growth effects, primary screen, E. coli filamentation inducers, strain DRC39, OD650, 48 h (AID 1179).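 Note: screen aims at cell division blockers that make cells filament.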 The settings on record: E. coli DRC39 delta-acrAB growth, higher = more signal, called active from +8 up or from −8 down.
Experiment [9] can be described thus: RPMI8226 myeloma cell viability, profiling panel, resazurin fluorescence, basal, 24 h, PK04 Diversity Set (AID 1180).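 Note: RPMI8826 multiple myeloma cell line at 5000 cells per well; test concentration not given here.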 The settings on record: higher = more signal.
For experiment [10], the target named is E3 ubiquitin-protein ligase XIAP (Homo sapiens) (UniProt P98170). In words: XIAP binders, primary screen, biophysical, small-molecule microarray, fluorescence 635 nm (AID 1181).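 Note: score merges 667 nm emission and signal to noise over triplicate slides.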 The settings on record: small-molecule microarray binding, higher = more signal.

The structures appear in SMILES notation. The source made the active and inactive calls. Unless noted, the rule behind the calls is not given here.

Sequence of Dihydroorotate dehydrogenase (quinone), mitochondrial (Plasmodium falciparum (isolate 3D7)) (Q08210 whole entry, looked up): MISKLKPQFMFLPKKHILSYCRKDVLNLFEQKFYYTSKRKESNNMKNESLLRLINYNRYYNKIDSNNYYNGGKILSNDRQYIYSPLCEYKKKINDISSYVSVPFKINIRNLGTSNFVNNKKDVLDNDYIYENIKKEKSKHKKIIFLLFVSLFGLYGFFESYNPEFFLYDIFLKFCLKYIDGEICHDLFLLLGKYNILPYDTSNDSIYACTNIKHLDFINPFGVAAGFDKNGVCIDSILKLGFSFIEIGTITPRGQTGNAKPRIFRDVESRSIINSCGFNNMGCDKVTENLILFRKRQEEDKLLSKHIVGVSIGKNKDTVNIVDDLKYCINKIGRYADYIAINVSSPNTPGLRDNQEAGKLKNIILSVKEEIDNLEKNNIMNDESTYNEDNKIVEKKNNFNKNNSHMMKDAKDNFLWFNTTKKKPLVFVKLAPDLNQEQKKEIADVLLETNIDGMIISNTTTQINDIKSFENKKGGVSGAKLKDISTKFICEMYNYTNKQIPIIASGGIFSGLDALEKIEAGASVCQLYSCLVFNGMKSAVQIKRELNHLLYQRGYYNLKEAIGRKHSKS
Sequence of E3 ubiquitin-protein ligase XIAP (Homo sapiens) (P98170 whole entry, looked up): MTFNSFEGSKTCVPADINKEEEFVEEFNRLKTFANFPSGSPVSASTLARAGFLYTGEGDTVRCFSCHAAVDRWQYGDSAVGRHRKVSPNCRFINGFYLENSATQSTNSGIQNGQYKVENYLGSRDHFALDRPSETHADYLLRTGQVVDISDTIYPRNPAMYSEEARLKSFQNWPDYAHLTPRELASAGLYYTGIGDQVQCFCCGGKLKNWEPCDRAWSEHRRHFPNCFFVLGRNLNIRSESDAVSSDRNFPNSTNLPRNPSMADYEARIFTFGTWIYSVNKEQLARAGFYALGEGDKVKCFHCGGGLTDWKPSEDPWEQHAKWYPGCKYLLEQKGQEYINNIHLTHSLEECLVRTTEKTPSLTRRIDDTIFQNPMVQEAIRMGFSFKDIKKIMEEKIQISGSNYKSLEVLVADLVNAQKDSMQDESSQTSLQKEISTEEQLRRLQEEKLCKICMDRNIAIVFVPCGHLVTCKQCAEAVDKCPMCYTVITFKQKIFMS

In the case of `O=C1O[C@H](c2ccccc2)[C@H](c2ccccc2)N2[C@H]1[C@@H](C(=O)O)[C@]1(C(=O)Nc3ccc(C#CC4=CCCCC4)cc31)[C@H]2c1ccc(O)cc1`, the z-score in experiment [1] is -0.176; in experiment [2], -1.73 (inactive); in [3], 0.248 (inactive); in experiment [5] it was 1.42 (inactive); in [6], 0.168 (inactive); in experiment [7], -0.448 (inactive). The z-score in experiment [8] is -0.174 (inactive); in experiment [9], -0.0705. The composite z-score in experiment [4] was -4.56 (inactive); in experiment [10], 0.0938.

In the case of `O=c1n(-c2ccccc2)c(=O)n2n1CC(COc1ccccc1)=C([C@H](O)CCc1ccccc1)[C@@H]2CO`, the z-score is -0.633 in experiment [1]; -2.28 (inactive) in [2]; -0.83 (inactive) in [3]; -0.0126 (inactive) in experiment [5]; -3.02 (inactive) in experiment [6]; 1.24 (inactive) in experiment [7]. For the same compound, the z-score in experiment [8] is 0.395 (inactive); in [9], -0.0454. Besides, the values for the composite z-score in experiment [4] and in experiment [10] were -1.09 (inactive) and -0.472, respectively.

Regarding `CN1C(=O)C2C=CC(C(O)C#Cc3ccccc3)N(Nc3ccccc3)C2C1=O` (stereo not given), the z-score in experiment [1] is -0.264; in experiment [2], -1.36 (inactive); in experiment [3] it was -1.06 (inactive); in experiment [5] it was -0.103 (inactive); in [6] it was 1.39 (inactive); in experiment [7], -0.0835 (inactive). Further, the z-score is -1.05 (inactive) in experiment [8] and -0.633 in experiment [9]. The figures for the composite z-score in experiment [4] and in experiment [10] were 0.164 (inactive) and 0.394, respectively.

Turning to `C=C(C(=O)CC[C@@H](OC(C)=O)c1ccc(CO)o1)C(C)C`, the z-score in [1] is -0.192; in [2], -0.788 (inactive); in experiment [3], 0.0874 (inactive); in experiment [5] it was 2.05 (inactive); in [6] it was -0.396 (inactive); in experiment [7], -0.351 (inactive). Further, the z-score in [8] was -0.374 (inactive); in experiment [9], 0.0268. Besides, the composite z-score in experiment [4] is -1.75 (inactive); in [10], 0.68.

With `C=C(COC)/C(=C/C[C@H](OC(C)=O)c1ccc(OCCO)cc1)c1cc(C(=O)OC)ccc1OC`, the z-score is 1.26 in experiment [1]; 0.147 (inactive) in [2]; 0.901 (inactive) in experiment [3]; 0.838 (inactive) in experiment [5]; -0.957 (inactive) in experiment [6]; 1.94 (inactive) in experiment [7]. Also, the values for the z-score in experiment [8] and in experiment [9] were 1.37 (inactive) and 1.46, respectively. The composite z-score in [4] was -2.16 (inactive); in [10] it was -0.345.

For `CN(C)C(=O)C1N=C(c2ccc(OCCCO)cc2)N(c2ccccc2)O1` (stereo not given), the z-score is 0.244 in [1]; -1.29 (inactive) in experiment [2]; 0.689 (inactive) in experiment [3]; -0.841 (inactive) in experiment [5]; 0.353 (inactive) in experiment [6]; 1.16 (inactive) in [7]. Further, the results for the z-score in experiment [8] and in experiment [9] were 1.56 (inactive) and 0.271, respectively. Further, the composite z-score is -1.01 (inactive) in [4] and -0.181 in [10].

On to `CC(=O)NCCCC[C@@H]1NC(=O)[C@H]2C[C@@H](C(=O)NCCCC[N+](C)(C)C)[C@@H](c3cccc(OCCO)c3)N2C1=O`, for which the z-score in experiment [1] was -0.704; in [2], 0.294 (inactive); in experiment [3] it was 0.785 (inactive); in experiment [5], 0.45 (inactive); in experiment [6], -0.724 (inactive); in experiment [7], 0.417 (inactive). Moreover, the z-score is -0.369 (inactive) in experiment [8] and 0.228 in [9]. Also, the composite z-score is -30.8 (active) in experiment [4] and 0.0223 in experiment [10].

Turning to `COC(=O)[C@@]1(Cc2ccc(OC)cc2)[C@H]2c3cc(C(=O)N4CCCC4)n(Cc4c(-c5ccccc5)noc4C)c3C[C@H]2CN1C(=O)c1ccccc1`, the z-score was -0.338 in experiment [1]; 1.63 (inactive) in [2]; -0.39 (inactive) in [3]; -0.526 (inactive) in [5]; 1.18 (inactive) in [6]; 0.343 (inactive) in experiment [7]. In addition, the z-score is -0.57 (inactive) in [8] and -0.61 in experiment [9]. For the same compound, the results for the composite z-score in experiment [4] and in [10] were 0.486 (inactive) and -0.0048, respectively.

Consider `O=C1O[C@H](c2ccccc2)[C@H](c2ccccc2)N2[C@H]1[C@@H](C(=O)Nc1nc3ccccc3s1)[C@]1(C(=O)Nc3ccc(C#CCCO)cc31)[C@H]2c1ccc(O)cc1`, for which the z-score in experiment [1] is 0.506; in experiment [2] it was 0.14 (inactive); in experiment [3] it was 0.157 (inactive); in experiment [5] it was 1.04 (inactive); in experiment [6], 0.604 (inactive); in experiment [7] it was 0.266 (inactive). Besides, the z-score in experiment [8] is 0.145 (inactive); in experiment [9] it was -2.4. Also, the composite z-score in [4] is -0.253 (inactive); in experiment [10], 1.01.

For the compound `O=C1OCC=C[C@H]2OC34C=CCN(Cn5nnc6ccccc65)C(=O)[C@H]3N(CCCO)C(=O)[C@@H]4[C@@H]12` (stereo not given in full), the z-score in [1] is -0.281; in experiment [2] it was -0.68 (inactive); in [3], -0.319 (inactive); in [5] it was -0.0684 (inactive); in [6], -0.0325 (inactive); in experiment [7], -1.4 (inactive). The results for the z-score in [8] and in [9] were -1.1 (inactive) and -0.509, respectively. In addition, the composite z-score in experiment [4] is -2.85 (inactive); in experiment [10], -0.105.

With `CCOc1cc(C(O)C2C=CC3C(=O)N(c4ccccc4)C(=O)C3N2Nc2ccc(C#N)cc2)ccc1O` (stereo not given), the z-score in experiment [1] is -1.79; in [2] it was -0.0687 (inactive); in experiment [3], -1.71 (inactive); in experiment [5], 0.888 (inactive); in [6] it was 0.093 (inactive); in experiment [7] it was -0.523 (inactive). Also, the z-score in experiment [8] is -0.245 (inactive); in [9], -1.4. The composite z-score was 0.45 (inactive) in experiment [4] and -0.0438 in [10].

For the compound `O=C(NCCCCCNC(=O)/C(Cc1ccccc1)=N/O)OCc1ccccc1`, the z-score was 0.619 in [1]; -3.54 (inactive) in experiment [2]; 0.63 (inactive) in experiment [3]; 0.695 (inactive) in experiment [5]; -1.21 (inactive) in experiment [6]; 1.92 (inactive) in experiment [7]. Besides, the z-score in [8] is 1.42 (inactive); in experiment [9] it was 1.09. The composite z-score in [4] was -0.713 (inactive); in experiment [10], -0.253.

Consider `COCCOC(=O)N1C(=O)[C@@]2(c3cc(C#Cc4ccc(OC)cc4)ccc31)[C@H](c1ccccc1OCCO)N1[C@H](c3ccccc3)[C@H](c3ccccc3)OC(=O)[C@H]1[C@@H]2C(=O)N1CCCCCCC1`, for which the z-score in experiment [1] is 0.457; in experiment [2], 1.29 (inactive); in [3], 0.0229 (inactive); in experiment [5] it was 3.49 (inactive); in [6] it was 1.84 (inactive); in experiment [7] it was -0.398 (inactive). Moreover, the results for the z-score in experiment [8] and in experiment [9] were 0.118 (inactive) and 0.504, respectively. Also, the values for the composite z-score in [4] and in experiment [10] were -1.26 (inactive) and 0.223, respectively.
